D2 ag-1 = HTS Assay for Allosteric Agonists of the Human D2 Dopamine Receptor: Primary Screen for Agonists; D(2) dopamine receptor (Homo sapiens), P14416; AID 485358, 2010; activation, % at 2 µM; hit rate 0.53% among 340,000; HEK293 T-REx D2 cells, calcium flux agonist mode;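 active = activation over 3 SD above normal in the single-dose calcium agonist read, cut at about 30% in these data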
Target sequence (P14416 whole entry, looked up): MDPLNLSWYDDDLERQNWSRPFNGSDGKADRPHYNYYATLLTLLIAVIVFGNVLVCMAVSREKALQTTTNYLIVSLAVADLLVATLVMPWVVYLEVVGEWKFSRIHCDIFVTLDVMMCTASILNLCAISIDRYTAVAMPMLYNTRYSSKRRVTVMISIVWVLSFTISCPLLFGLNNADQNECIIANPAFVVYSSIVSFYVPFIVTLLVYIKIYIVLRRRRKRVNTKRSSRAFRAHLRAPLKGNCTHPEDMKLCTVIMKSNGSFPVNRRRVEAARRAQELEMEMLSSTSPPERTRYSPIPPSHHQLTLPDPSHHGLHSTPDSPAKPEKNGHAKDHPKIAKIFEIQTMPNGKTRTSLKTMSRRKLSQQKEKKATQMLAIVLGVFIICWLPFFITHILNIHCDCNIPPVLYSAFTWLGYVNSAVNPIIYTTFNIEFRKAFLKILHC
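Tetracycline-induced HEK293 Trex cells with D2 receptor force-coupled to calcium signaling, plated overnight at 30 C and loaded with no-wash calcium dye. Calcium flux read kinetically for 180 s after compound addition; responses flag agonists.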
D2 antagonist = HTS Assay for Allosteric Antagonists of the Human D2 Dopamine Receptor: Primary Screen for Antagonists | D(2) dopamine receptor (Homo sapiens), P14416 | HEK293 TREx D2 cells, calcium flux, dopamine EC80 | inhibition, % at 10 µM | hit rate 2% among 340,000 | AID 485344, 2010; in the data active = inhibition above about 30%; inactive = below that, where a call was filed
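Tetracycline-induced HEK293 TREx cells expressing D2 receptor forced-coupled to calcium signalling, loaded with no-wash calcium dye. Compounds added and calcium flux read 180 s, then dopamine added at EC80 and read a further 180 s.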
D2 PAM-1 = HTS Assay for Positive Allosteric Modulators of the Human D2 Dopamine Receptor: Primary Screen for Potentiators | D(2) dopamine receptor (Homo sapiens), P14416 | hit rate 0.34% among 340,000 | AID 485347, 2010 | potentiation, % at 10 µM | HEK293 T-REx D2, calcium flux, EC20 dopamine potentiation;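 active = potentiation over 3 SD above the plate norm, cut at about 30% in these data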
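Tetracycline-induced Hek293 Trex D2 cells, force-coupled to calcium, loaded with no-wash calcium dye. Compound added with 180 s kinetic read for agonism, then EC20 dopamine and a further 180 s read for potentiation.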
D2 PAM-2 = Beta-Arrestin HTS for Positive Allosteric Modulators of the Human D2 Dopamine Receptor: Potentiators; D(2) dopamine receptor (Homo sapiens), P14416; DiscoveRx D2 beta-arrestin cells, luminescence, 90 min; 100% = 57 uM dopamine signal; potentiation, % (test concentration not listed); hit rate 0.23% among 360,000; AID 624464, 2012; in the data active = potentiation above about 50%
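PathHunter beta-arrestin assay in DiscoveRx D2 cells. Compounds were added with an EC20 of dopamine (50 nM final) for 90 min at 37 deg C. Luminescence was read 1 h after detection reagent, with 57 uM dopamine as the EC100 control.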
D2 ag-2 = Beta-Arrestin HTS for Positive Allosteric Modulators of the Human D2 Dopamine Receptor: Agonists; DiscoveRx PathHunter D2 beta-arrestin, luminescence, 90 min; 100% = 57 uM dopamine signal; activation, % (no concentration beside the values); hit rate 0.084% among 360,000; D(2) dopamine receptor (Homo sapiens), P14416; in the data active = activation above about 40%
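Agonist mode: compounds alone added to overnight-plated D2 PathHunter cells for 90 min at 37 C, with 57 uM final dopamine (EC100) defining full response. Beta-arrestin recruitment detected by chemiluminescent reagent, read after 1 h at ambient temperature.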
Numbers stand for hits; i = inactive; ? = inconclusive; nt = no result shown. Compounds with a hit are over-represented: about 2.4% of the library has one in this group of screens.

SMILES | D2 ag-1 | D2 antagonist | D2 PAM-1 | D2 PAM-2 | D2 ag-2
NC(=O)c1cc[n+](Cc2ccc([N+](=O)[O-])cc2)cc1 | i | 39.2 | i | i | i
Cc1nnc(SCc2nc(-c3ccc(Cl)cc3)no2)n1-c1ccc(F)cc1 | i | nt | i | nt | nt
C=CCNC(=O)c1cccc(NS(=O)(=O)c2ccc(Cl)cc2)c1 | i | i | i | i | i
Cc1nc([N+](=O)[O-])c(Br)n1CC(=O)c1ccc(F)cc1 | i | 33.6 | i | i | i
Cc1ccc(OCc2cc(=O)n3cc(C)sc3n2)c(C)c1 | i | nt | i | nt | nt
O=Cc1ccc(-c2cccs2)s1 | nt | nt | nt | i | i
O=C(CC1COc2ccccc2O1)NCCc1ccccc1 (configuration not stated) | i | i | i | i | i
N/C(=N\OS(=O)(=O)c1ccc(Br)cc1)c1ccncc1 | i | i | i | 95.3 | ?
Cc1ccc2nc(NC(=O)C3CCN(S(=O)(=O)c4cc([N+](=O)[O-])ccc4Cl)CC3)sc2c1 | i | i | i | 59 | ?
CCNc1nc(NCC)nc(N/N=C/c2ccc(O)c(O)c2)n1 | i | 43.6 | i | i | i
COc1cc(CN2CCN(C(c3ccccc3)c3ccccc3)CC2)cc(OC)c1OC | i | i | i | i | i
COc1ccc(/C=N/N2C(=O)CSC2=S)cc1Br | i | 33 | i | i | i
COc1ccc(OCc2cc(C(=O)N3CCCC(CO)C3)no2)c2ccccc12 (configuration not stated) | i | i | i | 74 | i
COC(=O)CC(=O)CSc1nc2cc(C(=O)NCC(C)C)ccc2c(=O)n1CCc1ccccc1 | i | nt | i | nt | nt
COc1cc(-c2nc(C(=O)NC3CCCCC3)cc3c2[nH]c2ccccc23)cc(OC)c1OC | i | i | i | i | i
CCCCn1cc(S(=O)(=O)c2ccc(Cl)cc2)c(=O)c2cc(F)c(N3CCCCC3)cc21 | i | nt | i | nt | nt
O=C(Nc1ccccc1C(=O)OCc1cc(=O)n2ccsc2n1)c1cccc(F)c1 | i | nt | i | nt | nt
Cc1ccc(Cl)cc1-n1ncc2c(Nc3ccc4c(c3)OCCO4)ncnc21 | i | nt | i | nt | nt
Cc1ccc(NC(=O)c2noc(C(C)C)c2[N+](=O)[O-])cc1 | i | 51 | i | i | i
CCc1nn2c(=O)cc(COC(=O)c3cccs3)nc2s1 | i | nt | i | nt | nt
O=C(CSc1nc2[nH]c(=O)cc(O)c2s1)NCCc1ccccc1 | i | i | i | i | i
CC(=O)Nc1ccc(Sc2ncccc2C(=O)Nc2ccc(F)cc2)cn1 | 32.6 | i | i | i | i
CCN(CC)C(=O)CN1C(=O)/C(=C/c2ccccc2)SC1=S | i | i | i | i | i
Cc1cccc(CN2CCN(C(c3ccccc3)c3ccc(Cl)cc3)CC2)c1 (configuration not stated) | i | 31 | i | i | i
CCc1ccc(-c2cc(C)no2)cc1S(=O)(=O)NCCCN1CCN(c2ccccc2)CC1 | 72.3 | 50.9 | i | i | i
SMILES | D2 ag-1 | D2 antagonist | D2 PAM-1 | D2 PAM-2 | D2 ag-2
N#CC1=C(N)S[C@H](C(=O)C23CC4CC(CC(C4)C2)C3)[C@H]1c1ccncc1 | i | i | 31 | i | i
Cc1ccccc1Nc1c(-c2ccc(N3CCOCC3)cc2)nc2ccc(Br)cn12 | i | nt | i | nt | nt
O=S(=O)(NCCc1csc(-c2cccnc2)n1)c1cccc(F)c1 | i | i | i | i | i
Cc1cc(C(=O)N/N=C/c2cn[nH]c2-c2ccccc2)cs1 | i | 30.3 | i | i | i
Cc1c(CC(=O)NC(C)C)c(=O)oc2cc3c(cc12)CCC(C)(C)O3 | i | i | i | i | i
CCOc1cc(CN2CCN(CCOCCO)CC2)ccc1OC | i | i | i | i | i
N/C(=N\OC(=O)c1cccs1)c1cccc([N+](=O)[O-])c1 | i | i | i | 69 | 42
Cc1ccc(S(=O)(=O)CCN2CCN(c3ccccc3)CC2)cc1 | i | 30.2 | i | i | i
CC1CCCN(Cc2c(O)ccc3c4c(c(=O)oc23)CCCC4)C1 (configuration not stated) | i | 36 | i | i | i
O=C(O)c1ccccc1-c1ccc(/C=c2\sc3nc4cc(Br)cnc4n3c2=O)o1 | i | i | i | i | i
Cc1sc2ncnc(NC3CCN(Cc4ccccc4)CC3)c2c1C | i | 68.0 | i | i | i
OCC1(CCCc2ccccc2)CCN(Cc2cnc(N3CCOCC3)s2)CC1 | i | i | i | i | i
Cc1cc(/C=N/n2cnnc2)c(C)n1-c1ccc(C(=O)O)cc1 | i | i | i | i | i
CC(C)Cc1nnc(NC(=O)c2cc(-c3ccccc3)nc3ccccc23)s1 | i | i | 30 | i | i
CC1=C(C)CC(C(=O)NCCc2ccccc2)C(C(=O)O)C1 (configuration not stated) | i | i | i | i | i
CNC(=O)c1sccc1-n1cccc1 | i | i | i | i | i
Oc1ccc(CN2CCCCC2)c2cccnc12 | i | i | i | i | i
COc1ccc(CCN(C)C(=O)C2CCN(Cc3ccc(C)cc3)CC2)cc1OC | i | 47.1 | i | i | i
CC(=O)N(Cc1ccco1)C1(C(=O)NC2CCCCC2)CCCCC1 | nt | nt | nt | i | i
N#C/C(=C\c1c(Cl)cccc1Cl)c1nc2ccccc2o1 | i | i | i | 57.9 | ?
Clc1ccc2nc(NCc3ccccc3)c3nncn3c2c1 | i | nt | i | nt | nt
CN(C)CCCCOc1ccccc1F | i | i | i | i | i
Cc1[nH][nH]c(=O)c1C=NCc1cccnc1 | i | i | i | i | i
CCCc1nnc(-c2cc(OC)c(OC)c(OC)c2)o1 | i | 30 | i | i | i
CC(=O)N1Cc2ccccc2C(C)CC12CCCC2 (configuration not stated) | i | 31.2 | i | i | i
Cc1ccccc1N(CC(=O)O)S(C)(=O)=O | i | i | 31 | i | i
